We go through eleven molecules from PubChem BioAssay (NCATS).

Inconclusive results are not listed. Calls of active or inactive are those of the source. Calls follow the shape of the dose curve; as a rule, active = well fitted curve in the direction sought with a large enough effect; inconclusive = small, poorly fitted or top-dose-only effect, or another doubt; inactive = no such curve, though single readings can be large or run the other way.
% is scaled to controls: 0 for no effect and ±100 for the full control effect.

This assay is described as follows: qHTS Assay for Identifying Gametocytocidal Compounds (AID 743244).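 Also: actives lower the fluorescent signal which means gametocytes are killed.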 Particulars: P. falciparum 3D7 stage III-V gametocytes, alamarBlue, 72 h; max response: active compounds read low. In short, it runs like this: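 Stage III–V gametocytes of P. falciparum 3D7 were seeded at 20,000 cells/well onto pre-dispensed compounds. After 72 h, 37 °C, 5% CO2, alamarBlue was added for another 24 h.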
A general note: In qHTS, concentration-response curves come from the screen itself.
Turning to `CC(C)C[C@H](NC(=O)[C@@H](Cc1c[nH]c2ccccc12)NC(=O)[C@H](Cc1ccc(O)cc1)NC(=O)[C@H](CO)NC(=O)[C@H](Cc1c[nH]c2ccccc12)NC(=O)[C@H](Cc1cnc[nH]1)NC(=O)[C@@H]1CCC(=O)N1)C(=O)N[C@@H](CCCN=C(N)N)C(=O)N1CCC[C@@H]1C(=O)NCC(N)=O`, the max response is -1.22% (inactive).
The result for `CCCCCCCCCCCC(=O)OC[C@@H](O)C1OC[C@H](O)[C@H]1O` (stereo partly specified) reads -8.97% (inactive).
The result for `CC(=O)NCCCS(=O)(=O)O` reads 7.56% (inactive); that for `C[C@H](NCCc1ccc(O)cc1)[C@H](O)c1ccc(O)cc1`, 10.2% (inactive).
The same measure for `OC[C@H]1O[C@@H](O[C@H]2[C@H](O)[C@@H](O)[C@H](O)O[C@@H]2CO)[C@H](O)[C@@H](O)[C@@H]1O`: 2.58% (inactive); for `O=P(O)(O)OP(=O)(O)O`: 2.77% (inactive); for `CNC(=O)C[C@@H](N)C(=O)N[C@@H](C(=O)N[C@@H]1C(=O)N2[C@@H]1SC(C)(C)[C@@H]2C(=O)O)c1ccc(O)cc1`: -4.28% (inactive).
Consider `CN[C@@H]1[C@H](O[C@H]2[C@H](O[C@H]3[C@H](O)[C@@H](O)[C@H](N=C(N)N)[C@@H](O)[C@@H]3N=C(N)N)O[C@@H](C)[C@]2(O)C=O)O[C@@H](CO)[C@H](O)[C@H]1O`, for which the max response was 14.8% (inactive).
`O=C1N=C2SCCN2C(=O)C1Cc1ccc(Cl)cc1` (stereo unspecified): the max response was -5.09% (inactive).
The same measure for `CCCC(=O)Nc1c(I)cc(I)c(CC(CC)C(=O)O)c1I` (stereo unspecified): 15% (inactive); for `O=C(CCCCCCCCCCCCC1CCCC1)Nc1ccc(S(=O)(=O)c2ccc(NC(=O)CCCCCCCCCCCCC3CCCC3)cc2)cc1`: 1.73% (inactive).
